This is an account of results in PubChem BioAssay (NCI).

Compounds without any hit were thinned out: in the full panel of roughly 83,000, 20% have a hit.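 96-well plates, one dose, 48 hours. Percent growth reported; active if below 10.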 A number with no mark means an inactive call. Activity calls are given as the source filed them.

For this experiment, the system named is SK-OV-3 ovarian. Briefly: NCI-60 one-dose screen, 48 h (100 = growth as untreated, 0 = no growth, -100 = all killed). As to conditions: 10 µM.
With `COc1ccc(-c2cc3c(nn2)-c2ccccc2C3=O)cc1`, the growth was 102%.
Under `CCCCC(=O)c1ccc(OC)cc1` stands 111%; under `N=c1c(C(=O)OCc2ccccc2)ncc(CCl)n1O`, 107%; under `CCOC(=O)c1ccc(Nc2sc(C(=O)c3cccc([N+](=O)[O-])c3)c(N)c2C#N)cc1`, 27.6%.
Under `COC(=O)c1ccccc1N(C)C` stands 95.7%; under `CC1(C(=O)O)NC(C(=O)O)Cc2c1[nH]c1ccccc21` (configuration not stated), 92.7%; under `NCCC(=O)c1ccc(Cl)cc1`, 95.7%.
As for `CC(=O)/C(Cc1ccccc1)=N/O`, the figure is 89.3%.
On to `Cc1cccc(CO)c1`, for which the growth is 107%.
Under `CC1(C)/C(=C\CO)C2CCC1C2` (configuration not stated) stands 99.8%.
As for `CC1C(=O)c2ccccc2CC1C(=O)O` (configuration not stated), the figure is 108%.
As for `CC12CC3CC1C(C(=O)O2)C3C(=O)O` (configuration not stated), the figure is 95.6%; as for `CC(C)CCOC(=O)c1ccccc1`, 104%.
Turning to `O=C1C[C@H](c2ccccc2)[C@H](c2ccccc2)C1`, the growth was 102%.
Under `O=c1cc(-c2ccccc2)oc2c1ccc1ccccc12` stands 88.2%; under `O=C(CCl)N1CCN(C/C=C/c2ccccc2)CC1`, 99.7%; under `COC(=O)c1cccnc1`, 101%.
Under `CC(=O)NCc1cc(C)c(C)cc1C` stands 97.6%.
Under `C#CCSc1nnnn1-c1ccc(Br)c(C)c1` stands 105%; under `C=CCNC(=O)c1ccc(OC)cc1`, 116%.
Consider `O=C1Cc2ccccc2C(=O)O1`, for which the growth was 114%.
Turning to `Cc1ccccc1C1N=C2Oc3ccccc3C=C2C(=O)N1` (configuration not stated), the growth was -6.3% (active).
